Data published in PubChem BioAssay (Tox21).
Records with an inconclusive call do not appear. Entries that show only a call come without a potency. Activity calls are given as the source filed them. The call rests on the fitted dose curve; in most records, active means well fitted curve in the direction sought with a large enough effect in the repeat runs; inconclusive means weak or mixed curves; inactive means no such curve, though single readings can be large; an effect the other way counts as inactive or inconclusive.

target: Cytochrome P450 1A2 (Homo sapiens) (UniProt P05177); test: Cytochrome P450 Family 1 Subfamily A Member 2 (CYP1A2) small molecule antagonists: luciferase reporter qHTS assay (AID 1671199); conditions: P450-Glo CYP1A2 enzyme, luciferin luminescence, 1 h; series mostly up to 115 µM
Outline: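 Luminescence from luciferin formed by CYP1A2 from a proluciferin substrate, read 20 min after detection reagent. Compound was pre-incubated 10 min with enzyme-substrate, and reaction started with NADPH regeneration solution for 1 h at room temperature; furafylline control.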
Further: nearly all actives have a fitted effect of over 50% in size.
Potency means the concentration at half of the fitted maximal effect.

Sequence of Cytochrome P450 1A2 (Homo sapiens) (P05177 whole entry, looked up): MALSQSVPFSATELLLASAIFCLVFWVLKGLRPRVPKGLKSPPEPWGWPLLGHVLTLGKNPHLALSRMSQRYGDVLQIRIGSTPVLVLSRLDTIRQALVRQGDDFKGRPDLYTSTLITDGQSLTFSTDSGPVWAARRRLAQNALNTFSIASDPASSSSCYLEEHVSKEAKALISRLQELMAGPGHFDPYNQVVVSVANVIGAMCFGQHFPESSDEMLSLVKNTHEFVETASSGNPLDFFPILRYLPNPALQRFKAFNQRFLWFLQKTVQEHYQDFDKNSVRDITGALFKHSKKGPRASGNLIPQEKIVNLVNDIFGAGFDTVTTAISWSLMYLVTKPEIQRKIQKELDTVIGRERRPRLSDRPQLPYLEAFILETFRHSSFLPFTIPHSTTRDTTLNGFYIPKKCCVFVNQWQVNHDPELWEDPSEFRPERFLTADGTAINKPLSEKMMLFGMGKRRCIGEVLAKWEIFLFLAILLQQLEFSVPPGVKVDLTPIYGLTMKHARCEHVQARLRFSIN

Compound | Potency
NC(=O)c1ccccc1C(N)=O | 28.4 µM (active)
CC(=O)OCC(=O)[C@@]1(O)CC[C@H]2[C@@H]3CCC4=CC(=O)C=C[C@]4(C)[C@@]3(F)[C@@H](O)C[C@@]21C | inactive
CC(=O)Oc1cccc2c1C(=O)c1c(OC(C)=O)cc(C(=O)O)cc1C2=O | inactive
CCC1=C(C)CN(C(=O)NCCc2ccc(S(=O)(=O)NC(=O)NC3CCC(C)CC3)cc2)C1=O (stereo not drawn) | inactive
CCOCCn1c(N2CCCN(C)CC2)nc2ccccc21 | inactive
O=C1c2ccccc2C(=O)c2c1ccc(O)c2O | 25.7 µM (active)
CC(C)=CCC[C@H](C)CCO | inactive
Oc1ccc(CCNCCCCCCNCCc2ccccc2)cc1O | inactive
Cc1cc(SC2=C(O)C[C@@](CCc3ccc(N)cc3)(C(C)C)OC2=O)c(C(C)(C)C)cc1CO | inactive
CCc1cnc(C(=O)O)c(C(=O)O)c1 | inactive
CCCc1nc(C)c2c(=O)[nH]c(-c3cc(S(=O)(=O)N4CCN(CC)CC4)ccc3OCC)nn12 | inactive
Clc1ccccc1-c1nc(-c2ccncc2)no1 | 0.512 µM (active)
CNc1ccccc1 | inactive
COC(=O)C(C)(C)C | 40.5 µM (active)
CCOc1ccc(NC(C)=O)cc1N | 16.1 µM (active)
C=C(C)C(=O)OCCCCCCCCCCOC(=O)C(=C)C | 44.8 µM (active)
CC(C)C[C@H](NC(=O)[C@H](Cc1ccccc1)NC(=O)c1cnccn1)B(O)O | 24.5 µM (active)
O=c1[nH][nH]c2ccccc12 | 10.2 µM (active)

target: Voltage-gated inwardly rectifying potassium channel KCNH2 (Homo sapiens) (UniProt Q12809); test: Human Ether-a-go-go-Related Gene (hERG) channel small molecule antagonists: fluorescence cell-based qHTS assay (AID 1671200); conditions: hERG-U2OS cells, FluxOR thallium flux fluorescence; series mostly up to 76.8 µM
Outline: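 Thallium served as the potassium surrogate; its influx into dye-loaded U2OS cells carrying the channel was measured by fluorescence over 2 min.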

Sequence of Voltage-gated inwardly rectifying potassium channel KCNH2 (Homo sapiens) (Q12809 whole entry, looked up): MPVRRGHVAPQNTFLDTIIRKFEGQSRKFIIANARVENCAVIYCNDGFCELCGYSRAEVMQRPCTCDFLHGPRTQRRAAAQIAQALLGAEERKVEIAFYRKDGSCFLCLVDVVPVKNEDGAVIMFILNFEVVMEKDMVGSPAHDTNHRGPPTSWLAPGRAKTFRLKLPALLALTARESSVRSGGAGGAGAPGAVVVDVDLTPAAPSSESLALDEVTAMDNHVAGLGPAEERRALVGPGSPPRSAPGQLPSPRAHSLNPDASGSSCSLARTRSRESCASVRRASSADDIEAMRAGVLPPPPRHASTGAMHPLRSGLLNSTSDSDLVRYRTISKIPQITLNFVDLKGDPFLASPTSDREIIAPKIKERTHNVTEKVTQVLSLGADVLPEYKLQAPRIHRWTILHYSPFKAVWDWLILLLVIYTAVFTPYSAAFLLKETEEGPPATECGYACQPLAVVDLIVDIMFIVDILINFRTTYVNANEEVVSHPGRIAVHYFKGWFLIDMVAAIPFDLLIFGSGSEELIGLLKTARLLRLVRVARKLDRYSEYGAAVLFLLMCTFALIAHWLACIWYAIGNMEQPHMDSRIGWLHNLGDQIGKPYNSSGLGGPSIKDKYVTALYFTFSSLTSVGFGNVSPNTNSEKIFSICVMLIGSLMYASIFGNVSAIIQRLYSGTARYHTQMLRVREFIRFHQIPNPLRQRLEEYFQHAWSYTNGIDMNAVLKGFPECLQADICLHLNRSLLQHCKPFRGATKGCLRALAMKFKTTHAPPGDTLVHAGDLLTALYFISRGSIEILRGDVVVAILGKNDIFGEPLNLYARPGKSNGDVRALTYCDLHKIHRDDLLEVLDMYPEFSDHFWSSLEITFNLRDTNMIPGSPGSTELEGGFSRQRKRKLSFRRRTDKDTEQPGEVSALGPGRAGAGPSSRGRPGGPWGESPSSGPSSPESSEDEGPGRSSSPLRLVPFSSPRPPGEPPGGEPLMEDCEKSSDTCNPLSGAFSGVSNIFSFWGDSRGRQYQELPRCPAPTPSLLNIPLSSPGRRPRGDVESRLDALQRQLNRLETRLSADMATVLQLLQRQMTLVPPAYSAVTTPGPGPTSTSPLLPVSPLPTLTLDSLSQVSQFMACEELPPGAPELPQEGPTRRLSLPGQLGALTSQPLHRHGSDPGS

Compound | Potency
Cc1ccc(S(=O)(=O)NC(=O)NC2CCCC2)cc1 | inactive
COc1ccc(CN(CCN(C)C)c2ncccn2)cc1 | inactive
Sc1nc(S)nc(S)n1 | inactive
CC1(C)[C@@H]2CC[C@]3(C2)[C@@H]1C(=O)CCC3(C)C | inactive
O=C1c2ccccc2C(=O)C1c1ccc2cc(S(=O)(=O)O)cc(S(=O)(=O)O)c2n1 | inactive
OCCc1ccncc1 | inactive
CC(C)=CCCC(C)C=O (stereo not drawn) | inactive
O=C(O)CCc1nc2ccccc2[nH]1 | inactive
CCCCCCCCNC | inactive
O=C(O)COCC(=O)O | inactive
CCC(C)CCCC(C)(C)O (stereo not drawn) | inactive
CCCCC(CC)COCCC#N (stereo not drawn) | inactive
COc1ccc(/C=C/S(=O)(=O)NC(=O)c2ccc(C)cc2Cl)cc1 | inactive
CC(C)(C)c1cc(C=O)cc(C(C)(C)C)c1O | inactive
Cc1nc2sccn2c(=O)c1CCN1CCC(=C(c2ccc(F)cc2)c2ccc(F)cc2)CC1 | 0.213 µM (active)
COC(=O)/C=C/C(C)=C\C=C\C(C)=C\C=C\C=C(C)\C=C\C=C(C)\C=C\C(=O)O | inactive
O=C(c1ccc(Cl)cc1)c1ccc(Cl)cc1 | inactive
O=C(O)c1ccccc1-n1cc(C(=O)O)c(=O)c2cc(Nc3c(F)cc(F)cc3Cl)c(Cl)cc21 | inactive

Compound | Potency
NC(=O)c1ccccc1C(N)=O | inactive
CC(=O)OCC(=O)[C@@]1(O)CC[C@H]2[C@@H]3CCC4=CC(=O)C=C[C@]4(C)[C@@]3(F)[C@@H](O)C[C@@]21C | inactive
CC(=O)Oc1cccc2c1C(=O)c1c(OC(C)=O)cc(C(=O)O)cc1C2=O | inactive
CCC1=C(C)CN(C(=O)NCCc2ccc(S(=O)(=O)NC(=O)NC3CCC(C)CC3)cc2)C1=O (stereo not drawn) | inactive
CCOCCn1c(N2CCCN(C)CC2)nc2ccccc21 | 7.56 µM (active)
O=C1c2ccccc2C(=O)c2c1ccc(O)c2O | inactive
CC(C)=CCC[C@H](C)CCO | inactive
COc1ccc(/C=C/c2cc(OC)cc(=O)o2)cc1 | inactive
Oc1ccc(CCNCCCCCCNCCc2ccccc2)cc1O | inactive
Cc1cc(SC2=C(O)C[C@@](CCc3ccc(N)cc3)(C(C)C)OC2=O)c(C(C)(C)C)cc1CO | inactive
CCc1cnc(C(=O)O)c(C(=O)O)c1 | inactive
CCCc1nc(C)c2c(=O)[nH]c(-c3cc(S(=O)(=O)N4CCN(CC)CC4)ccc3OCC)nn12 | inactive
Clc1ccccc1-c1nc(-c2ccncc2)no1 | inactive
CNc1ccccc1 | inactive
COC(=O)C(C)(C)C | inactive
CCOc1ccc(NC(C)=O)cc1N | inactive
CC(C)C[C@H](NC(=O)[C@H](Cc1ccccc1)NC(=O)c1cnccn1)B(O)O | inactive
O=c1[nH][nH]c2ccccc12 | inactive

target: Cytochrome P450 3A4 (Homo sapiens) (UniProt P08684); test: Cytochrome P450 Family 3 Subfamily A Member 4 (CYP3A4) small molecule antagonists: luciferase reporter qHTS assay (AID 1671201); conditions: P450-Glo CYP3A4 enzyme, luciferin luminescence, 1 h; series mostly up to 115 µM
Outline: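 Relative luminescence units after 20 min with luciferin detection reagent served as read-out. Beforehand, CYP3A4 turned over a proluciferin substrate for 1 h at room temperature with NADPH regeneration, following 10 min compound preincubation.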

Sequence of Cytochrome P450 3A4 (Homo sapiens) (P08684 whole entry, looked up): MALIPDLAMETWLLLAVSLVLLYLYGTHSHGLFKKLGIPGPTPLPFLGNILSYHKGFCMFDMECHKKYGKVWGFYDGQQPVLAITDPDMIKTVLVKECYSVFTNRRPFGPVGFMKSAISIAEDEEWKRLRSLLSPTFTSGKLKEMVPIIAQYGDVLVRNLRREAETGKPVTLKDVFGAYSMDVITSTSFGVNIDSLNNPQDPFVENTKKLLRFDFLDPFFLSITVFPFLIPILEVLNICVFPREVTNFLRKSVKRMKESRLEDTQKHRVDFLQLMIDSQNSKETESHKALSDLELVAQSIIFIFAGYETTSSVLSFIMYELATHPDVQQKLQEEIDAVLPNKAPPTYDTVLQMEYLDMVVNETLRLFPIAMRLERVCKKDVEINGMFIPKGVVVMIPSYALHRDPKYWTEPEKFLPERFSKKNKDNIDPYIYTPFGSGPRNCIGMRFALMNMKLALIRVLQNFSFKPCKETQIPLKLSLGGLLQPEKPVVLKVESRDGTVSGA

Compound | Potency
COc1ccc(CN(CCN(C)C)c2ncccn2)cc1 | inactive
Sc1nc(S)nc(S)n1 | inactive
CC1(C)[C@@H]2CC[C@]3(C2)[C@@H]1C(=O)CCC3(C)C | 17.8 µM (active)
O=C1c2ccccc2C(=O)C1c1ccc2cc(S(=O)(=O)O)cc(S(=O)(=O)O)c2n1 | inactive
OCCc1ccncc1 | 28.3 µM (active)
CC(C)=CCCC(C)C=O (stereo not drawn) | 35.6 µM (active)
O=C(O)CCc1nc2ccccc2[nH]1 | inactive
O=C(O)COCC(=O)O | inactive
COc1ccc(/C=C/S(=O)(=O)NC(=O)c2ccc(C)cc2Cl)cc1 | inactive
CC(C)(C)c1cc(C=O)cc(C(C)(C)C)c1O | inactive
Cc1nc2sccn2c(=O)c1CCN1CCC(=C(c2ccc(F)cc2)c2ccc(F)cc2)CC1 | inactive
O=C(c1ccc(Cl)cc1)c1ccc(Cl)cc1 | inactive
CCC1=C(C)CN(C(=O)NCCc2ccc(S(=O)(=O)NC(=O)NC3CCC(C)CC3)cc2)C1=O (stereo not drawn) | inactive
O=C1c2ccccc2C(=O)c2c1ccc(O)c2O | inactive
CC(C)=CCC[C@H](C)CCO | 63.3 µM (active)
COc1ccc(/C=C/c2cc(OC)cc(=O)o2)cc1 | inactive
Oc1ccc(CCNCCCCCCNCCc2ccccc2)cc1O | inactive
Cc1cc(SC2=C(O)C[C@@](CCc3ccc(N)cc3)(C(C)C)OC2=O)c(C(C)(C)C)cc1CO | 3.99 µM (active)
CCc1cnc(C(=O)O)c(C(=O)O)c1 | inactive
Clc1ccccc1-c1nc(-c2ccncc2)no1 | 30.9 µM (active)
Nc1cccc2c(=O)[nH][nH]c(=O)c12 | inactive
CNc1ccccc1 | inactive
C[C@@H](O)[C@H]1C(=O)N2C(C(=O)O)=C(S[C@@H]3CN[C@H](CNS(N)(=O)=O)C3)[C@H](C)[C@H]12 | 3.89 µM (active)
O=c1[nH][nH]c2ccccc12 | 32.3 µM (active)
